Shown are actives, neighbours in structure and some others; about 2.7% of the full set was active somewhere.
PGC1a acetyl inh: inhibitors of PGC1a acetylation signal, primary screen, cell-based, U2OS, AlphaScreen, inhibitor mode; AlphaScreen anti-acetyl-lysine; with virally co-expressed GCN5 acetyltransferase; inhibition, % at 15.6 µM; hit rate 0.17% among 350,000; AID 651687, 2012;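 active = every replicate shows inhibition of at least 40%; inconclusive = mean inhibition at least 40% but some replicate below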;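 note: 0% = neutral control wells and 100% = positive control wells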
PAX8 inh HTS: inhibitors of PAX8-driven TPO luciferase reporter, primary screen, RMG-I cells, single concentration; inhibition, % at 12.6 µM; SteadyGlo, 24 h; hit rate 1.2% among 360,000;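 active = mean replicate inhibition at least 60% with every replicate also reaching 60%; inconclusive = only one of the two criteria is met; inactive = mean below 60% and not all replicates reaching 60%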;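 note: luciferase light reporting Pax8 driven TPO promoter activity; plate controls were median of neutral control wells for no effect and mitoxantrone controls for full effect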
HIV Env fusion: inhibitors of HIV-1 Env-driven cell-cell fusion, primary screen, HeLa-JRFL effector, CEM21 target cells, luciferase; inhibition, % at 12.3 µM; hit rate 1.1% among 360,000; AID 651610, 2012;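 active = mean replicate inhibition score of at least 50 and every replicate individually at or above 50; inconclusive = only one of the two criteria met; inactive = mean below 50 and not all replicates reaching 50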;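 note: 0% = plate neutral controls and 100% = maraviroc near 300 nM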
EWS-Fli block: EWS/Fli-driven NR0B1 reporter inhibitors, primary screen, A673 cells, NR0B1 luciferase, luminescence, MLPCN library; viability-normalised; inhibition, % at 12.6 µM; hit rate 0.67% among 350,000;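 active = mean inhibition of at least 50% after viability correction, with every replicate also passing that limit; inconclusive = mean reaches 50% but only one of two replicates passes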;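 note: firefly luciferase signal divided by Alamar Blue viability fluorescence both relative to DMSO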
INS-1E GSIS act: GLuc luminescence reporter in INS-1E cells, primary screen for activators of glucose-dependent secretion of insulin | activation, % at 16.6 µM | INS-1E GLuc reporter insulin secretion, 2-3 h | hit rate 0.61% among 370,000;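 active = lowest replicate activation of at least 40%, so every replicate reaches that level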;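 note: 0% = median of neutral control wells and 100% = median of IBMX positive control wells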
CFTR F508del cor: F508del CFTR correction, initial screen, CFBE line, single point. CFBE cells, YFP halide quenching; stimulated with forskolin plus potentiator P3; % fluorescence drop versus neutral controls. AID 720511, 2013. activity (quench increase), % at 7.58 µM. hit rate 0.36% among 350,000;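 active = mean added fluorescence quench of at least 8% versus neutral control, with both replicates also reaching 8%; inconclusive = only one of the mean or replicate conditions met; inactive = mean below 8% and not both replicates reaching 8%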;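 note: cells transiently co-express mutant CFTR-F508del with the halide-sensitive YFP; corrector assay measuring rescue of mutant channel to the surface after 24 h compound exposure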
* = called active by the depositor; ? = inconclusive; / = not tested or not shown; [ ] = remark or other dose.

SMILES	PGC1a acetyl inh	PAX8 inh HTS	HIV Env fusion	EWS-Fli block	INS-1E GSIS act	CFTR F508del cor
C/C=C/c1ccc(C2[C@@H]3CN(Cc4cocn4)C[C@H]2N3)cc1 (some centres undefined)	13	-4	/	-11	17	0
CC(C)CCCn1c(O)c(/C=C2/C=CC=N2)c(=O)[nH]c1=O	/	-11	-5	/	53*	/
CC1C(OC(=O)CCC(=O)NC(C)(C)CO)O[C@H]2OC3(C)CC[C@H]4[C@H](C)CCC1C24OO3 (some centres undefined)	/	77*	45	23	-8	6
CC(C)NC(=O)N1C[C@@H]2C(c3ccccc3)[C@H](C1)N2C (some centres undefined)	/	/	/	/	-7	/
COC(=O)C[C@H]1CC[C@@H]2NC[C@H](O)COC[C@H]2O1	-8	-29	-23[16.7 µM]	-1	-5	0
O=C(O)[C@@H]1[C@@H](CO)[C@@H]2Cn3c(ccc(-c4ccncc4)c3=O)[C@H]1N2C(=O)C1CCC1	/	/	/	-8	5	0
CCOC(=O)[C@]12Cc3cc(OC)ccc3[C@H]1N(C1CCCCC1)C(=O)c1ccccc12	/	76*	-23	57*	-29	1
O=[N+]([O-])c1ccc(N2CCNCC2)cc1N1CCCCC1	/	83*	-12	12	10	-1
O=C(NC[C@H]1CC[C@@H]2NC[C@@H]2O1)C1CCCC1	2	14	-22[16.7 µM]	7	/	-3
Cc1cccc(C)c1NC(=O)c1cccn(Cc2ccc3c(c2)OC(F)(F)O3)c1=O	11	/	67*	/	/	/
O=C1CN=C(c2ccccc2)c2ccccc2N1Cc1ccc(C(F)(F)F)cc1	-7	/	76*	/	-37	/
O=C(Nc1cccc(C(F)(F)F)c1)c1cccn(Cc2ccc3c(c2)OC(F)(F)O3)c1=O	-6	/	21	/	/	/
CCOC(=O)[C@]12Cc3cc(Cl)ccc3[C@H]1N(C(C)C)C(=O)c1ccccc12	/	86*	-36	29	348	0
c1ccc2c(N3CCNCC3)cccc2c1	?	19	5	1	/	3
COc1ccc(C(=O)OC2CC[C@@]3(C)C4CCC5[C@]6(O)CC(O)[C@@]7(O)C(CN8CC(C)CCC8[C@@]7(C)O)[C@]6(O)C[C@@]53O[C@]24O)cc1OC (some centres undefined)	/	1	2	7	46*	3
Fc1ccc(C(OCCN2CCN(CCCc3ccccc3)CC2)c2ccc(F)cc2)cc1	-18	?	71*	34	/	1
O=C(Cc1ccccn1)N1CCCCN2[C@@H](CO)[C@@H](c3ccc(-c4ccccc4)cc3)[C@@H]2C1	4	-9	/	4	-13	0
N#Cc1cccc(-c2ccc([C@@H]3[C@H](CO)N4CCCCN(C(=O)Cc5ccccc5)C[C@@H]34)cc2)c1	12	19	/	0	-26	-1
COC(=O)[C@@H]1[C@@H](CO)[C@@H]2Cn3c(ccc(-c4ccncc4)c3=O)[C@H]1N2CCc1ccccc1	/	/	/	2	12	/
Cc1ccc(-c2cc(-c3ccc(C)cc3)[n+](-c3ccccc3)c(-c3ccc(C)cc3)c2)cc1	-16	/	/	/	/	/
C[C@H](CO)N1C[C@H](C)[C@H](CN(C)C(=O)Oc2cccc3ccccc23)OCc2cn(nn2)CCCC1=O	6	11	/	0	14	-2
CN1CCC(N(C)c2nc(-c3ccc([N+](=O)[O-])cc3)nc3ccccc23)CC1	-35	/	/	/	/	/
CC=Cc1ccc2n(c1=O)C[C@H]1[C@H](CO)[C@@H](C(=O)N(C)C)[C@@H]2N1C (mixture of isomers)	/	/	/	-5	24	/
Cc1cc(OCC(=O)OC(C)(C)C)c2c3c(c(=O)oc2c1)CCC3	-13	-9	-26	/	-3	/
CCCCCN1C(=O)c2cc(OC)ccc2[C@@]2(C(=O)OCC)Cc3cc(Cl)ccc3[C@@H]12	/	16	6	57*	-6	-1
SMILES	PGC1a acetyl inh	PAX8 inh HTS	HIV Env fusion	EWS-Fli block	INS-1E GSIS act	CFTR F508del cor
O=[N+]([O-])c1ccc(N2CCOCC2)c2c1no[n+]2[O-]	84*	98*	-229	24	/	12*
CCN(CC)C(=O)COc1cc(C)cc2oc(=O)c3c(c12)CCCC3	-8	82*	-17	15	-12	1
CN(C)CC#Cc1ccc([C@@H]2[C@H](CO)N3CCCCN(C(=O)Cc4ccccn4)C[C@@H]23)cc1	10	-1	/	-6	2	1
CC1OC(OC2C(O)CC(OC3C(O)CC(OC4CCC5(C)C(CCC6C5CCC5(C)C(C7=CC(=O)OC7)C(O)CC65O)C4)OC3C)OC2C)CC(O)C1O (centres undefined)	/	-16	63*	46	4	-5
COc1cc2c(c(OC)c1OC)-c1ccc(O)c(=O)cc1[C@@H](NC(C)=O)CC2	/	10	-39	46	-6	0
c1ccc(-c2cc(-c3ccccc3)[n+](-c3ccccc3)c(-c3ccccc3)c2)cc1	-2	96*	80*	69*	-49	1
CC(=O)OCC12CC(OC(=O)CC(C)C)C(C)=CC1OC1C(O)C(OC(C)=O)C2(C)C12CO2 (centres undefined)	74*	102*	67*	44	-14	-5
COC(=O)[C@@H]1[C@@H](CO)[C@@H]2Cn3c(ccc(C4=CCCCC4)c3=O)[C@H]1N2Cc1cccnc1	-6	8	/	3	1	0
CN1CCN(C(=O)CN=[N+]=[N-])CC1	5	-9	-16[16.7 µM]	-10	/	2
CCC(CC)N1CCN(Cc2nc3ccccc3c(=O)n2-c2ccc(F)cc2)CC1	3	-13	2	2	/	/
CC(=O)OC12COC1CC(O)C1(C)C(=O)C(O)C3=C(C)C(O)CC(O)(C(OC(=O)c4ccccc4)C21)C3(C)C (centres undefined)	4	/	-23	73*	/	0
Cc1cc(Br)cn2c(CC(=O)N3CCCCC3)c(-c3ccc(F)cc3)nc12	/	16	20	12	54*	0
COc1ccc(-c2ccc(OC)c(OC)c2OC)cc1	-25	2	3	2	/	12*
CCC(C)C(=O)N[C@@H](c1ccccc1)[C@@H](O)C(=O)O[C@H]1C[C@@]2(O)[C@@H](OC(=O)c3ccccc3)C3[C@](C)(C(=O)[C@H](OC(C)=O)C(=C1C)C2(C)C)[C@@H](O)C[C@H]1OC[C@@]31OC(C)=O (some centres undefined)	-17	/	/	56*	/	11*
CCOC(=O)[C@]12Cc3cc(OC)c(OC)cc3[C@H]1N(Cc1ccccc1)C(=O)c1ccccc12	-3	10	41	-7	-5	3
O=C(Nc1ccc(C(F)(F)F)cc1)c1cccn(Cc2ccc3c(c2)OC(F)(F)O3)c1=O	/	-1	106*	/	/	/
COC(=O)[C@@H]1[C@@H](CO)[C@@H]2Cn3c(ccc(-c4cccc(F)c4)c3=O)[C@H]1N2Cc1ccccc1	/	7	/	6	-6	2
COC(=O)C1=C(c2ccc(OC(F)(F)F)cc2)C[C@@H]2CC[C@H]1N2C(=O)N1CCCC1	0	12	58*	23	/	2
